In PubChem BioAssay (NCI):
About 79,000 compounds went through this panel and 15% of them were active in at least one assay; those are over-represented in the sample as a whole. No stated cut-off is given here; in the data, active means growth inhibition above about 70%; inactive means the rest.

Columns and labels:
[1] = NCI Yeast Anticancer Drug Screen. Data for the rad50 strain (AID 155);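 further: 0% = growth of vehicle-only cultures of the same strain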; settings: S. cerevisiae rad50 strain growth inhibition; at 50.0 µM; stronger effect = higher value
In short: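 Relative growth inhibition (compound vs vehicle) was measured in yeast with a defined repair-gene alteration.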

[2] = NCI Yeast Anticancer Drug Screen. Data for the mec2-1 strain (AID 157); settings: S. cerevisiae mec2-1 strain, at 50.0 µM, stronger effect = higher value
In short: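 Mutant yeast (mec2-1) grown with compound; growth inhibition relative to vehicle control reported.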

[3] = NCI Yeast Anticancer Drug Screen. Data for the sgs1 mgt1 strain (AID 161);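 further: 0% = growth of cultures given vehicle only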; settings: S. cerevisiae sgs1 mgt1 strain, at 50.0 µM, stronger effect = higher value
In short: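 Percent growth inhibition was derived by comparing compound-exposed mutant yeast with vehicle-exposed cultures. The strain carries alterations in DNA damage repair.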

[4] = NCI Yeast Anticancer Drug Screen. Data for the cln2 rad14 strain (AID 165);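 further: 0% = growth equal to vehicle treated cultures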; settings: S. cerevisiae cln2 rad14 strain, at 50.0 µM, stronger effect = higher value
In short: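 Readout is yeast growth inhibition versus vehicle-treated controls, using a strain with cln2 and rad14 alterations exposed to compound.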

[5] = NCI Yeast Anticancer Drug Screen. Data for the bub3 strain (AID 167); settings: S. cerevisiae bub3 mutant strain, at 50.0 µM, stronger effect = higher value
In short: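 Screening used yeast with an engineered genetic alteration affecting cell cycle control. Compound-exposed cultures were compared with vehicle cultures, and reduced growth was taken as inhibition.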

[6] = NCI Yeast Anticancer Drug Screen. Data for the mlh1 rad18 strain (AID 175); settings: S. cerevisiae mlh1 rad18 strain growth inhibition; at 50.0 µM; stronger effect = higher value
In short: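 Genetically defined yeast (DNA repair-deficient) exposed to compounds; growth inhibition determined relative to vehicle.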

Measured: growth inhibition

CC(C)=CCC/C(C)=C/CN
inactive: [1] 9.25% | [2] -2.6% | [3] 20.4% | [4] -17.6% | [5] 9% | [6] 6.15%

Cn1c[n+](C)c([S-])n1
inactive: [1] -13.2% | [2] 2.6% | [3] -12.1% | [4] -8.45% | [5] 3% | [6] -5.25%

CC(C)NC(=O)OCc1cn2c(c1COC(=O)NC(C)C)CCC2
inactive: [1] 20.4% | [2] 12.8% | [3] 36% | [4] 22.4% | [5] 14.2% | [6] 35%

[N-]=[N+]=NCC(O)Cn1cnc2c(NC(=O)c3ccccc3)ncnc21 (stereo not given)
inactive: [1] -14.7% | [2] -0.15% | [3] 0.85% | [4] -16.1% | [5] 8.6% | [6] 7.2%

COc1cccc(C2SCC(=O)N2c2nncs2)c1OC (stereo not given)
inactive: [1] -34.8% | [2] 6% | [3] 9.95% | [4] 8.3% | [5] 2.6% | [6] -9%

COc1ccc([N+](=O)[O-])c2c1CONC2(C)C(=O)O (stereo not given)
inactive: [1] 8.95% | [2] 16.2% | [3] 8.2% | [4] -4.95% | [5] 3.75% | [6] 16.2%

Nc1nnc(-c2ccc(-c3nnc(N)o3)cc2)o1
inactive: [1] -33.6% | [2] -12.9% | [3] -8.55% | [4] -31.1% | [5] 4.05% | [6] -7.25%

CN(C)CC1CCCC(CN(C)C)C1OC(=O)c1ccccc1 (stereo not given)
inactive: [1] 23% | [2] -5.15% | [3] 9.25% | [4] -37.5% | [5] 14.4% | [6] 50.9%

Fc1ccc(C2(c3ccc(F)cc3)CCCO2)cc1
inactive: [1] 4.4% | [2] -22.4% | [3] -6.15% | [4] 25.7% | [5] -4.1% | [6] 6.2%

CCOc1c(N=Nc2ccccc2C)c(-c2ccccc2)nn1C(N)=S
inactive: [1] 8.25% | [2] 6.85% | [3] 5.4% | [4] 25.4% | [5] -3.5% | [6] 8.25%

COc1cc(C2c3cc4c(cc3OC(N3CCCC3)C2C)OCO4)cc(OC)c1OC (stereo not given)
inactive: [1] 22.4% | [2] -0.5% | [3] -2.9% | [4] 5.75% | [5] 3.1% | [6] 6.55%

COc1ccc(/C=C2\N=C(c3cccc(Cl)c3)OC2=O)cc1OC
inactive: [1] 14.6% | [2] 4.25% | [3] 18.2% | [4] 12.2% | [5] 6.3% | [6] -7.85%

C=C(Br)CN1CCC2(c3ccccc3)C(=O)C([Se]c3ccccc3)CCC12 (stereo not given)
inactive: [1] -5.45% | [2] 8.15% | [3] 8.9% | [4] -7.25% | [5] -1.35% | [6] -0.95%

Cc1n[nH]c(=S)[nH]c1=S
inactive: [1] -14.3% | [2] -5.1% | [3] 9.4% | [4] -42.1% | [5] -23.2% | [6] 14.4%

CCCCCC/C=C\CCCCCCCCCc1cccc(OC)c1O
inactive: [1] 18.4% | [2] 6.65% | [3] -4.3% | [4] 14.5% | [5] 7.8% | [6] 11.7%

N#CC1(C#N)C2(c3ccccc3)OC(c3ccccc3)(c3cc4ccccc4cc32)C1(C#N)C#N
inactive: [1] 1.75% | [2] 20.1% | [3] -4.1% | [4] 14.1% | [5] 8% | [6] 29.1%

CC/C(=C\c1ccccc1OC)c1ccncc1
inactive: [1] 14.2% | [2] -0.1% | [3] 30.4% | [4] 12.2% | [5] 36.6% | [6] 1.55%

COc1ccc(N2C(=O)CC(c3c[nH]c4ccccc34)C2=O)cc1 (stereo not given)
inactive: [1] -29.2% | [2] -37.1% | [3] 1.05% | [4] 6.9% | [5] 13.8% | [6] -22.2%

CSc1ccc(N=Cc2ccccc2O)cc1
inactive: [1] 11.2% | [2] -40% | [3] 22.2% | [4] 15.1% | [5] 8.85% | [6] 19.4%

CC(=O)c1ccccc1NC(=O)C(=O)C(C(=O)c1ccc2ccccc2c1)C1OC(=O)c2ccccc21 (stereo not given)
inactive: [1] -3.15% | [2] 3.45% | [3] 11.4% | [4] -44.2% | [5] 4.85% | [6] 8.25%
